Data: ChEMBL document CHEMBL3433997, “St. Jude Leishmania screening dataset” (2016)

The molecules below were run against Solute carrier family 2, facilitated glucose transporter member 1 (Homo sapiens) (UniProt P11166) (assay: ST_JUDE_LEISH: Cytotoxicity at 2uM final concentration against transgenic Leishmania Mexicana promastigotes LmGLUT1 that are glucose transport deficient and complemented with the human glucose transporter GLUT1. Activity is measured by DNA content using SYBR green in vitro).
Assay type: functional

Solute carrier family 2, facilitated glucose transporter member 1 (Homo sapiens), sequence (P11166 whole entry): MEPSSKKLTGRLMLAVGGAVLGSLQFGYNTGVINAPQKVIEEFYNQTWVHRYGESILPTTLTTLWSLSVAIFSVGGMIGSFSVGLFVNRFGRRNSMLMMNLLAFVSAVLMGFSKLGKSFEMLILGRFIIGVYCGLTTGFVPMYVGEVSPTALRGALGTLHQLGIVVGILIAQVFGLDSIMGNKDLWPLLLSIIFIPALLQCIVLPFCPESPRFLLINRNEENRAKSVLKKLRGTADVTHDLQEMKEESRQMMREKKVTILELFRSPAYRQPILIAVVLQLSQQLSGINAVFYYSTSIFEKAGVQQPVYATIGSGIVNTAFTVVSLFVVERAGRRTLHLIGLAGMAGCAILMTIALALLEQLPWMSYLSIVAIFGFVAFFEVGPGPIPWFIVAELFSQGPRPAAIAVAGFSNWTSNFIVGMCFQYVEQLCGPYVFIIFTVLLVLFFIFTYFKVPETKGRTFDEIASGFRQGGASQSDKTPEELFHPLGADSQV

SMILES	inhibition [%]
COc1ccc(Nc2nccc(N3CCC(NC(=O)c4cc5ccccc5s4)C3)n2)cc1 (stereo not given)	-3.12
CCCCCCCc1c(C)nc2cccc(OC)c2c1O	47.3
CC(C)(C)OC(=O)c1c(NC(=O)/C=C/c2ccc(O)c(O)c2)sc2c1CCCC2	-1.88
COc1ccc(S(=O)(=O)NCCCC2CCN(CCCCCNC(=O)C=Cc3ccc(Cl)c(Cl)c3)CC2)cc1	0.69
N=C1NC(=N)N(OCCCCCCON2C(=N)NC(=N)NC2C=Cc2ccccc2)C(C=Cc2ccccc2)N1 (stereo not given)	1.73
Clc1ccc2nnc(-c3c(Cl)cccc3Cl)n2n1	6.63
Cn1cnc(CCNC(=O)c2ccc(-c3ccc(-c4nc5cc(C(F)(F)F)ccc5[nH]4)s3)cc2)c1	2.93
Cc1cc(C(F)(F)F)n2nc(C(=O)N(Cc3cncn3Cc3ccccc3F)CC3CC3)cc2n1	-1.46
CCN(C)CCCn1c(N(C)C)nc2cc(-n3cnc4cc(-c5ccc(Cl)cc5)sc4c3=O)ccc21	8.73
CC(CCc1ccccc1)NCC(O)c1ccc2c(c1)S(=O)(=O)c1ccccc1N2 (stereo not given)	1.67
CN1CCN(c2ncnc3ccc(NC(=O)Nc4ccc(Cl)c(Cl)c4)cc23)CC1	5
Nc1nc(N)c2c(ccc3nn(Cc4ccccc4)cc32)n1	-0.49
COc1cccc(NC(=O)Cn2c(C)c(C#N)c3ccccc32)c1	3.53
CC(=O)Nc1cccc(C(=O)Nc2cccc(-c3cccc(-c4nc5ccccc5[nH]4)c3)c2)c1	16.4
Cc1cccn2c(=O)c3cc(C(=O)NCCN4CCOCC4)c(=N)n(CCc4ccccc4)c3nc12	-0.34
O=C(NC1CC1)c1cnc(N2CCC(COc3cccc(F)c3)CC2)c(Cl)c1	1.83
CNc1c2c(nc3ccc(NC(=O)CCCCCCc4ccccc4)cc13)CCCC2	5.72
CCOC(=O)c1cn(CC)c2cc(OCc3ccccc3)ccc2c1=O	0.45
O=S(=O)(c1ccccc1C(F)(F)F)C1CC2CCC(C1)N2S(=O)(=O)c1ccc(Cl)c(C(F)(F)F)c1 (stereo not given)	4.13
CC1CCC2(CC1)N=C(N)N=C(N)N2OCc1cc2ccccc2c2ccccc12 (stereo not given)	3.83

SMILES	inhibition [%]
O=C(NC1CC1)c1ccc(N2CCC(Cc3ccccc3)CC2)c([N+](=O)[O-])c1	0.6
O=S(=O)(Nc1ccc(CCN2CCCCC2CCN2CCCC2)cc1)c1ccc(-c2ccccc2)cc1 (stereo not given)	9.09
Cc1cc2nc(-c3ccc(/C=C/C(=O)NCc4ccc(Cl)c(Cl)c4)cc3)[nH]c2cc1C	8.62
Cc1c(OC(C)C)nc2ccccc2c1C(=O)N[C@H](c1cccc(F)c1)C1CC1	0.15
CS(=O)(=O)N1CC2(CCN(CCC(NC(=S)Nc3ccccc3)c3ccc(Cl)c(Cl)c3)CC2)c2ccccc21 (stereo not given)	3.72
COc1cc(OC)cc(C(=O)Nc2cccc(-c3cn4ccc(C)cc4n3)c2)c1	6.3
CN(C)CCN(C)Cc1cccc(-c2ccc3c(Nc4cc(O)c(Cl)cc4F)ccnc3c2)c1	1.45
CC(=O)Nc1cccc(C(=O)Nc2cccc(-c3csc(-c4nc5ccccc5[nH]4)c3)c2)c1	4.93
COc1cc2c(c(Cl)c1OC)CCN(C(=O)C(F)(F)F)CC2c1ccccc1 (stereo not given)	6.36
CCCC(N)C(=O)NC1CCN(c2c(F)c(N)c3c(=O)c(C(=O)O)cn4c3c2Oc2ccccc2-4)C1 (stereo not given)	82.5
CC(=O)C1=NN(c2ccc(C)cc2)C(c2cccs2)N1c1ccccc1 (stereo not given)	2.5
COc1cc(OCCCN(C)Cc2ccc(OC)c(OC)c2)ccc1NC(=O)c1cccc2c(O)c3cccc(F)c3nc12	2.95
COc1nc2c(CCN3CC[C@H](NCc4cc(C#N)c5c(c4)CCO5)[C@H](O)C3)ccnc2cc1F	8.01
COc1ccc2ncc(F)c(CCN3CC[C@H](NCc4cc5c(s4)CCCN5)[C@H](O)C3)c2n1	9.63
c1cn(-c2ccc(CNc3nccc(Nc4ccc(OCCN5CCOCC5)cc4)n3)cc2)cn1	-0.35
O=C(c1ccc([N+](=O)[O-])o1)N1CCN(c2ccccc2)CC1	3.6
CC(C)N1CCC(N(Cc2ccc(-c3ccc(C(F)(F)F)cc3)cc2)C(=O)Cn2c(CCc3cccc(F)c3F)cc(=O)c3ccccc32)CC1	0.12
CCC(CC)n1c(C)cc2c3c(N)nc(N)nc3ccc21	89.4
CCN(CC)CCN(Cc1ccc(-c2ccc(C(F)(F)F)cc2)cc1)C(=O)Cn1c(CCc2ccc(F)c(F)c2F)nc(=O)c2ccccc21	8.82
O=C(/C=C/c1ccc2ccccc2c1)NCC1(c2ccc(-c3ccccc3)cc2)CCOCC1	2.52

The molecules below were run against Hexose transporter 1 (Plasmodium falciparum) (UniProt O97467) (assay: ST_JUDE_LEISH: Cytotoxicity at 2uM final concentration against transgenic Leishmania Mexicana promastigotes LmPfHT that are glucose transport deficient and complemented with the Plasmodium falciparum hexose transporter. Activity is measured by DNA content using SYBR green in vitro).
Assay type: functional

SMILES	inhibition [%]
COc1ccc(Nc2nccc(N3CCC(NC(=O)c4cc5ccccc5s4)C3)n2)cc1 (stereo not given)	1.28
CCCCCCCc1c(C)nc2cccc(OC)c2c1O	59.4
CC(C)(C)OC(=O)c1c(NC(=O)/C=C/c2ccc(O)c(O)c2)sc2c1CCCC2	-1.04
COc1ccc(S(=O)(=O)NCCCC2CCN(CCCCCNC(=O)C=Cc3ccc(Cl)c(Cl)c3)CC2)cc1	0.8
N=C1NC(=N)N(OCCCCCCON2C(=N)NC(=N)NC2C=Cc2ccccc2)C(C=Cc2ccccc2)N1 (stereo not given)	2.16
Clc1ccc2nnc(-c3c(Cl)cccc3Cl)n2n1	4.09
Cn1cnc(CCNC(=O)c2ccc(-c3ccc(-c4nc5cc(C(F)(F)F)ccc5[nH]4)s3)cc2)c1	3.77
Cc1cc(C(F)(F)F)n2nc(C(=O)N(Cc3cncn3Cc3ccccc3F)CC3CC3)cc2n1	-0.8
CCN(C)CCCn1c(N(C)C)nc2cc(-n3cnc4cc(-c5ccc(Cl)cc5)sc4c3=O)ccc21	10.9
CC(CCc1ccccc1)NCC(O)c1ccc2c(c1)S(=O)(=O)c1ccccc1N2 (stereo not given)	1.25
CN1CCN(c2ncnc3ccc(NC(=O)Nc4ccc(Cl)c(Cl)c4)cc23)CC1	2.35
Nc1nc(N)c2c(ccc3nn(Cc4ccccc4)cc32)n1	0.59
COc1cccc(NC(=O)Cn2c(C)c(C#N)c3ccccc32)c1	5
CC(=O)Nc1cccc(C(=O)Nc2cccc(-c3cccc(-c4nc5ccccc5[nH]4)c3)c2)c1	15.5
Cc1cccn2c(=O)c3cc(C(=O)NCCN4CCOCC4)c(=N)n(CCc4ccccc4)c3nc12	2.09
O=C(NC1CC1)c1cnc(N2CCC(COc3cccc(F)c3)CC2)c(Cl)c1	2.54
CNc1c2c(nc3ccc(NC(=O)CCCCCCc4ccccc4)cc13)CCCC2	8.7
CCOC(=O)c1cn(CC)c2cc(OCc3ccccc3)ccc2c1=O	0.36
O=S(=O)(c1ccccc1C(F)(F)F)C1CC2CCC(C1)N2S(=O)(=O)c1ccc(Cl)c(C(F)(F)F)c1 (stereo not given)	2.35
CC1CCC2(CC1)N=C(N)N=C(N)N2OCc1cc2ccccc2c2ccccc12 (stereo not given)	2.5

SMILES	inhibition [%]
O=C(NC1CC1)c1ccc(N2CCC(Cc3ccccc3)CC2)c([N+](=O)[O-])c1	0.86
O=S(=O)(Nc1ccc(CCN2CCCCC2CCN2CCCC2)cc1)c1ccc(-c2ccccc2)cc1 (stereo not given)	14.3
Cc1cc2nc(-c3ccc(/C=C/C(=O)NCc4ccc(Cl)c(Cl)c4)cc3)[nH]c2cc1C	8.06
Cc1c(OC(C)C)nc2ccccc2c1C(=O)N[C@H](c1cccc(F)c1)C1CC1	-0.55
CS(=O)(=O)N1CC2(CCN(CCC(NC(=S)Nc3ccccc3)c3ccc(Cl)c(Cl)c3)CC2)c2ccccc21 (stereo not given)	1.67
COc1cc(OC)cc(C(=O)Nc2cccc(-c3cn4ccc(C)cc4n3)c2)c1	2.27
CN(C)CCN(C)Cc1cccc(-c2ccc3c(Nc4cc(O)c(Cl)cc4F)ccnc3c2)c1	-0.99
CC(=O)Nc1cccc(C(=O)Nc2cccc(-c3csc(-c4nc5ccccc5[nH]4)c3)c2)c1	2.83
COc1cc2c(c(Cl)c1OC)CCN(C(=O)C(F)(F)F)CC2c1ccccc1 (stereo not given)	5.47
CCCC(N)C(=O)NC1CCN(c2c(F)c(N)c3c(=O)c(C(=O)O)cn4c3c2Oc2ccccc2-4)C1 (stereo not given)	82.6
CC(=O)C1=NN(c2ccc(C)cc2)C(c2cccs2)N1c1ccccc1 (stereo not given)	2.74
COc1cc(OCCCN(C)Cc2ccc(OC)c(OC)c2)ccc1NC(=O)c1cccc2c(O)c3cccc(F)c3nc12	2.52
COc1nc2c(CCN3CC[C@H](NCc4cc(C#N)c5c(c4)CCO5)[C@H](O)C3)ccnc2cc1F	8.15
COc1ccc2ncc(F)c(CCN3CC[C@H](NCc4cc5c(s4)CCCN5)[C@H](O)C3)c2n1	15.1
c1cn(-c2ccc(CNc3nccc(Nc4ccc(OCCN5CCOCC5)cc4)n3)cc2)cn1	-0.43
O=C(c1ccc([N+](=O)[O-])o1)N1CCN(c2ccccc2)CC1	1.95
CC(C)N1CCC(N(Cc2ccc(-c3ccc(C(F)(F)F)cc3)cc2)C(=O)Cn2c(CCc3cccc(F)c3F)cc(=O)c3ccccc32)CC1	1.55
CCC(CC)n1c(C)cc2c3c(N)nc(N)nc3ccc21	90
CCN(CC)CCN(Cc1ccc(-c2ccc(C(F)(F)F)cc2)cc1)C(=O)Cn1c(CCc2ccc(F)c(F)c2F)nc(=O)c2ccccc21	7.31
O=C(/C=C/c1ccc2ccccc2c1)NCC1(c2ccc(-c3ccccc3)cc2)CCOCC1	2.55
